# Test results as given in PubChem BioAssay AID2057 (The Scripps Research Institute Molecular Screening Center, 2009).
# Out of some 320,000 compounds screened, about 2,100 (0.66%) were called active. The list comes from a sample in which actives are over-represented; it also holds similar structures and randomly drawn compounds. Values without a mark were called inactive.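 The calls were made as follows: active = inhibition above the mean inhibition of all tested compounds plus 3 SD, set per campaign (cut at about 40% in these data); inactive = the rest.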
# Target: Induced myeloid leukemia cell differentiation protein Mcl-1 (Homo sapiens) (UniProt Q07820)
# Assay: MCL1-BIM peptide interaction disruptors – biochemical, fluorescence polarization, primary screen (AID 2057);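 also: 0% = DMSO wells and 100% = unlabeled Bim-BH3 peptide control; higher means more loss of mP so more displacement of Bim peptide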
# Details: GST-MCL1 / FITC-Bim-BH3 fluorescence polarization; at 10.9 µM; hits give high values
# Sequence of Induced myeloid leukemia cell differentiation protein Mcl-1 (Homo sapiens) (Q07820 whole entry, looked up): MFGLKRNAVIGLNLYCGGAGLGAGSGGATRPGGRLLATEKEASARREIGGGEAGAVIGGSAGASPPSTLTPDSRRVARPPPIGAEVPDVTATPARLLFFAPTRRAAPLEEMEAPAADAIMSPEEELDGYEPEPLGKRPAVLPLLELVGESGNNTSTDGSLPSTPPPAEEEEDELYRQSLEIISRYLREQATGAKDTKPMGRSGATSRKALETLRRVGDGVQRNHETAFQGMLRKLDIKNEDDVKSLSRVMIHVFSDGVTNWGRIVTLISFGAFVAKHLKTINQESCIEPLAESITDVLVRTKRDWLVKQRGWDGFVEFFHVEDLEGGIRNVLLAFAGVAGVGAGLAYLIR
row,SMILES,inhibition
1,Cc1cc(C)c2c(-n3cccc3)c(C(=O)NNS(=O)(=O)c3ccc(F)cc3)sc2n1,13.1%
2,CCN(CC(=O)Nc1ccccc1C(F)(F)F)C(=O)CSCc1c(C)noc1C,-5.73%
3,CCOC(=O)N1CCN(Cc2nnc(-c3ccccc3Cl)o2)CC1,2.02%
4,O=C1Nc2ccccc2/C1=C/c1ccnc2ccccc12,4.28%
5,CCOc1ccc(NC(=O)CN(C)C(=O)Cn2c(=O)cnc3ccccc32)cc1OCC,3.26%
6,Cc1nc(-c2ccc(F)cc2)c(CC(=O)N2CCN(S(=O)(=O)c3ccc(F)cc3)CC2)s1,-0.35%
7,O=C(CNC(=O)c1ccccc1F)c1ccc(Br)cc1,-5.03%
8,COc1cccc(COc2ccc(N(C)S(=O)(=O)c3ccccc3)cc2)c1,-7.28%
9,Cc1ccc(OCC(=O)c2cc(C)n(Cc3ccco3)c2C)c([N+](=O)[O-])n1,-1.45%
10,CCOC(=O)N1CCN(C(=O)C(C)NC(=O)c2ccco2)CC1 (configuration not stated),-1.38%
11,Cc1cc(C)c(-c2csc(NC(=O)CCCc3nc4ccccc4c(=O)[nH]3)n2)c(C)c1,-5.51%
12,COc1ccc(OCC(=O)NCCS(=O)(=O)N2CCN(c3ccc(F)cc3)CC2)cc1,2.8%
13,C=CCN1C=C2C(=O)C(C)(OC(=O)CCc3ccccc3)C(=O)C=C2C=C1c1ccc(C#N)cc1 (configuration not stated),23.9%
14,O=C(O)CCn1c(Cc2ccccc2)nc2ccccc21,1.68%
15,O=C(COC(=O)C1CCN(S(=O)(=O)c2ccc3c(c2)OCCO3)CC1)Nc1ccccc1OC(F)F,0.49%
16,CC(=O)Nc1ccc(S(=O)(=O)N2CCC(C(=O)NC3CC3)CC2)cc1,-6.89%
17,COc1ccc2nc(N3CCCC(O)C3)c(C#N)cc2c1 (configuration not stated),26.1%
18,COCCNC(=O)Nc1ccc2nc(-c3ccco3)c(-c3ccco3)nc2c1,131% (active)
19,CCN1CCN(CC(=O)c2cc(OC)c(OC)c(OC)c2)CC1,0.87%
20,Cc1nn(-c2ccc([N+](=O)[O-])cc2)c(N)c1-c1ccccc1,-34.6%
21,CCN(CC)C(=O)Oc1ccc(Br)cc1C(=O)Nc1ccc(F)c(Cl)c1,1.92%
22,COc1ccc(Nc2nc(-c3cccnc3)nc3ccccc23)cn1,128% (active)
23,COC(=O)[C@H](Cc1ccccc1)NC(=O)Nc1ccc(OC)cc1,2.03%

row,SMILES,inhibition
1,CCN(C(=O)CSc1ncnc2sccc12)c1c(N)n(Cc2ccccc2)c(=O)[nH]c1=O,0.53%
2,C=CCc1ccccc1OCC(=O)N/N=C/c1ccccc1OCC,-1.1%
3,COC(=O)CN(c1cccc(C(C)=O)c1)S(C)(=O)=O,0.97%
4,O=[N+]([O-])c1ccc(F)cc1Oc1nc(-c2cccnc2)nc2ccccc12,-2.6%
5,O=C(NN1C(=O)C2C(C1=O)C1C=CC2C12CC2)c1ccccc1Cl (configuration not stated),1.2%
6,C=CCn1c(SCc2csc(C)n2)nc2scc(-c3ccc(C)o3)c2c1=O,-8.6%
7,Oc1ccc2ccccc2c1N=Nc1nccs1,61.4% (active)
8,Cc1ccc(C2Nc3cccc4cccc(c34)N2)cc1,53.9% (active)
9,COc1ccc(CCNC(=O)CSCc2ccc(Br)cc2)cc1OC,13.2%
10,COC(=O)CCCC1=CC2=CC(=O)C(C)(OC(=O)c3cccs3)C(=O)C2=CN1CC1CC1 (configuration not stated),17.1%
11,CCCC1NC(=O)NC(C)=C1C(=O)OCC (configuration not stated),-0.76%
12,COC(=O)c1c(NC(=O)c2ccc(S(=O)(=O)N3CCOCC3)cc2)sc2c1CCN(C(C)C)C2,-0.44%
13,CN(C)/C=C1/Nc2ccccc2C1=O,5.28%
14,COc1ccc(N2CC(C(=O)NCCN3C(=O)S/C(=C\c4cccnc4)C3=O)CC2=O)c(OC)c1 (configuration not stated),166% (active)
15,Cc1ccc(S(=O)(=O)C(C#N)c2nc3ccccc3nc2N2CCCC2)cc1C (configuration not stated),75.8% (active)
16,Cn1cnc2c1c(=O)n(Cc1ccccc1C#N)c(=O)n2C,2.03%
17,CN1C(=O)/C(=C\c2cc(Br)cs2)c2ccccc21,-0.58%
18,O=C(Nc1ccc(C(=O)O)c(O)c1)c1ccccc1,-1.25%
19,CC1CCc2sc(C(=O)NCC(c3ccco3)N3CCCCC3)cc2C1 (configuration not stated),-3.03%
20,O=C(CN1CCN(S(=O)(=O)c2ccc(Cl)s2)CC1)N1CCCCC1,5.82%
21,CS(=O)(=O)N1CCc2nc(-c3ccccc3)sc2C1,7.75%
22,C=CCNc1nnc(SCC(=O)N2CCCCC2)c2ccccc12,120% (active)
23,CC/C(C)=N/Nc1nc2sc3c(c2c(=O)[nH]1)CC(C)(C)OC3,85% (active)

row,SMILES,inhibition
1,O=C(COC(=O)c1n[nH]c2ccccc12)NCc1ccccc1,-0.26%
2,O=C(c1ccc(OC2CCN(C(=O)c3cccnc3)CC2)cc1)N1CCCCCC1,1.48%
3,COc1ccc(CN2C(=O)C(C)S/C2=N/N=C/c2ccco2)cc1 (configuration not stated),4.92%
4,Cc1ccc(Cc2cnc(NC(=O)/C(C#N)=C/c3ccc(-c4cccc([N+](=O)[O-])c4)o3)s2)cc1,-0.71%
5,O=c1[nH]c(N2CCOCC2)nc2ccccc12,2.38%
6,O=C(OCC1O[C@@H](OC(=O)c2cc(O)c(O)c(O)c2)[C@@H](OC(=O)c2cc(O)c(O)c(O)c2)[C@@H](OC(=O)c2cc(O)c(O)c(O)c2)[C@@H]1OC(=O)c1cc(O)c(O)c(O)c1)c1cc(O)c(O)c(O)c1 (some centres not stated),74.8% (active)
7,COC(=O)CCCC1=CC2=CC(=O)C(C)(OC(=O)c3cccs3)C(=O)C2=CN1CC(C)C (configuration not stated),14.8%
8,CC1(OC(=O)C2CCCC2)C(=O)C=C2C=C(c3ccc(C#N)cc3)OC=C2C1=O (configuration not stated),26.9%
9,COCc1c(N)c(C)nc(Cl)c1C#N,8.83%
10,O=C(NCCCCc1ccccc1)C1CC(c2ccc([N+](=O)[O-])cc2)=NO1 (configuration not stated),12.6%
11,CCCCC(NC(=O)c1cccc(Br)c1)C(=O)O (configuration not stated),-0.19%
12,CC(C)N(C(=O)COC(=O)c1ccccc1C(=O)N1CCN(c2ccc(F)cc2)CC1)C(C)C,11.2%
13,Cc1cc(C)c[n+](-c2nc3ccccc3nc2[N-]S(=O)(=O)c2cccs2)c1,3.38%
14,C1=C(N2CCOCC2)/C(=C/c2nc3ccccc3[nH]2)CC1,105% (active)
15,O=c1[nH]c2ccccc2n2c(-c3ccccc3)nnc12,57% (active)
16,COc1ccccc1NC(=O)CSc1nc2sc3c(c2c(=O)n1-c1ccccc1)CCN(C)C3,-0.79%
17,Cc1nc2nc(C)c(NS(=O)(=O)c3ccc(C(C)(C)C)cc3)c(=O)n2[nH]1,0.66%
18,Cc1cc(/C=C2\SC(=Nc3ccc(N4CCOCC4)cc3)N(C)C2=O)c(C)n1-c1cccnc1,-2.16%
19,COc1ccc(-c2cc(C(=O)N(C)Cc3ccccc3)c3ccccc3n2)cc1,-5.9%
20,CCOC(=O)C(CC)/C(C)=N\NC(=O)c1cccc(C)c1 (configuration not stated),-4.82%
21,Cc1ccc2nc(COc3ccc(N(C)S(=O)(=O)c4ccccc4)cc3)cc(=O)n2c1,42% (active)
22,CSc1ccccc1-c1nnc(-c2ccc(Cl)cc2)o1,-2.22%
23,CC1CCN(C(=O)c2ccccc2NC(=O)Cc2ccccc2)CC1,2.82%

row,SMILES,inhibition
1,O=C(CNC(=O)Cc1ccccc1)N=Nc1c(O)[nH]c2ccc(Br)cc12,4.04%
2,COc1cccc(C2Nc3cccc4cccc(c34)N2)c1,22.2%
3,Cc1nn(-c2cc(Cl)ccc2N)c(=O)c2ccccc12,0.14%
4,O=C(COC(=O)c1ncc(Cl)c(Cl)c1Cl)NC1CCS(=O)(=O)C1 (configuration not stated),-1.74%
5,Cc1cccn2c(=O)c3cc(C#N)c(=O)n(CCCN4CCOCC4)c3nc12,23.2%
6,COc1ccccc1N1CCN(S(=O)(=O)CCNC(=O)c2ccc(OC(C)C)cc2)CC1,-5.21%
7,COc1cc(SC)ccc1C(=O)Nc1cc(C)ccn1,0.12%
8,CCCN1C2=C(C(=O)CCC2)C(c2ccc(O)c(Br)c2)C2=C1CCCC2=O,43.5% (active)
9,Fc1cccc(Cl)c1CSc1ccc(-c2ccco2)nn1,17.6%
10,O=C(CSc1ccccc1)Nc1cccc(S(=O)(=O)N2CCCCC2)c1,-3.17%
11,COCCN(CCOC)c1nc(N)c2c(N)nc3c(c2c1C#N)CC(=O)N3Cc1ccc(Cl)cc1,56.7% (active)
12,CC(C)(C)OC(=O)NCCCC1=CC2=CC(=O)C(C)(OC(=O)c3ccco3)C(=O)C2=CO1 (configuration not stated),81.6% (active)
13,COc1ccc(CNC(=O)c2cc3c(=O)n4ccccc4nc3n(CC3CCCO3)c2=N)cc1 (configuration not stated),9.61%
14,Cn1c(Nc2ccccc2)cc(=O)n(C)c1=O,-3.95%
15,COC(=O)/C=C\C(=O)Nc1cccc([N+](=O)[O-])c1,2.27%
16,O=C(CCCn1c(SCC(=O)c2ccccc2)nc2ccccc2c1=O)NCC1CCCO1 (configuration not stated),0.98%
17,O=C(NC1CCCCC1)N1CCc2[nH]c3ccccc3c2C1,7.44%
18,CSc1ncccc1C(=O)OCc1ccc(Br)cc1,4.52%
19,O=C1c2ccccc2C(=O)N1c1cccc2ccccc12,2.1%
20,O=C(CCn1c(SCC(=O)c2ccccc2)nc2ccccc2c1=O)NCc1ccc(F)cc1,41.6% (active)
21,O=C(O)c1cc(Cl)c(Cl)cc1C(=O)Nc1cccc2ncccc12,-1.24%
22,CCCSc1ncccc1C(=O)O,-3.51%
23,CN(CC(=O)NC1CCN(Cc2ccccc2)CC1)S(=O)(=O)c1ccc(Cl)s1,3.17%
